Source: PubChem BioAssay
HIV TAR-Tat = HIV-1 TAR-Tat binding disruption; AID 1259389; 0.6% of 100,000 active; z-score (concentration not given with the values); HIV-1 TAR RNA, Tat peptide displacement FRET; stronger effect = higher value; active = z-score of 3 or more in at least 2 runs
CDC25B CDK2 inh = human CDC25B-CDK2/CyclinA binding inhibition. P30305+P24941. HTRF CDC25B-CDK2/CyclinA binding, anti-His/anti-Flag; stronger effect = higher value. z-score (test concentration not listed). 0.72% of 94,000 active. AID 1259370; in the data active = z-score above about 3.2
Hits are given with their value; . = inactive; / = not tested or not shown. Shown are actives, neighbours in structure and some others; about 0.93% of the full set was active somewhere.

SMILES | HIV TAR-Tat | CDC25B CDK2 inh
COc1cccc(C2CC(=O)N3CN(Cc4ccccc4)CSC3=C2C#N)c1 (stereo unspecified) | . | 5.2
COc1ccccc1-n1cnc2cc(NCc3ccncc3)ccc21 | . | 13.2
COc1ccc(/C=C/c2nn3c(Cn4nnc5ccccc54)nnc3s2)cc1 | . | .
Cc1ccc(C2CC(=O)N3CN(c4ccc(N(C)C)cc4)CSC3=C2C#N)cc1 (stereo unspecified) | . | 6.72
CC(C)CCNC(=O)C1CCN(c2nn3c(=O)c4c(nc3s2)CCCC4)CC1 | . | .
O=C(Nc1ccc(F)cc1)c1ccc(N2CCSc3ncccc32)s1 | . | /
CC1CCCC(NC(=O)C2CCN(C(=O)c3cc4sccc4n3C)CC2)C1C (stereo unspecified) | . | .
COc1ccc(C2CC(=O)N3CN(C(C)c4ccccc4)CSC3=C2C#N)cc1OC (stereo unspecified) | . | 5.5
CCOC(=O)c1c(NC(=O)Cc2coc3ccc(OC)cc23)sc(C)c1C | . | .
Cc1cc(-c2ccc(C)c(S(=O)(=O)NC3CCCc4ccccc43)c2)on1 (stereo unspecified) | . | /
CCCN1CCN(S(=O)(=O)c2ccc3[nH]c(=O)ccc3c2)CC1 | . | /
CN(C(=O)c1cc2c(s1)-c1ccccc1OC2)c1ccccc1Cl | . | .
CCOC(=O)c1cc(C#N)c(Sc2ccccn2)nc1C(F)(F)F | / | .
Oc1ccc(-c2nc(-c3ccccc3)c(-c3ccc(O)cc3)[nH]2)cc1 | . | .
Nc1ccc(-c2nc3cc4sc(-c5ccc(N)cc5)nc4cc3s2)cc1 | 35.5 | 4.5
CC1CCN(C(=O)c2nn(-c3ccc(Cl)cc3)c(=O)n(C)c2=O)CC1 | . | /
COc1nccn(-c2ccc3c(c2)CCC3)c1=O | . | .
Cc1nn2cnnc2c(C)c1CCC(=O)NCCN1CCCC1 | . | /
CCOC(=O)c1ccc(NC(=S)NC(NC(=O)c2ccccc2Br)C(Cl)(Cl)Cl)cc1 (stereo unspecified) | / | .
O=C(NCc1ccco1)c1ccc2nc(-c3cccs3)c(-c3cccs3)nc2c1 | . | /
CCOC(=O)c1c(NC(C)=O)c2c3c(sc2n1Cc1cn2ccccc2n1)CCCC3 | . | /
O=C(c1noc2ncnc(N3CCCC3)c12)N1CCC(c2ccccc2)C1 (stereo unspecified) | . | /
Cc1c([N+](=O)[O-])sc2nc[nH]c(=O)c12 | 11.4 | .
CC1=C(c2ccccc2)S(=O)(=O)NC1=NCCN1CCOCC1 | . | .
O=C(O)c1ccc2nc(-c3ccco3)c(-c3ccco3)nc2c1 | 51.4 | /
SMILES | HIV TAR-Tat | CDC25B CDK2 inh
C=CCN1C(=S)Nc2cccc[n+]2[B-]1(CCCC)CCCC | / | 3.9
Clc1ccc(OCCn2c(/C=C/c3ccco3)nc3ccccc32)cc1 | . | .
O=C(CSc1nc2ncccc2[nH]1)N1CCc2ccccc2C1 | . | 15
COC(=O)c1cc(S(=O)(=O)NCCc2ccco2)cn1C | . | /
CCCNC(=S)Nc1ccc2nc3c4ccccc4c4ccccc4c3nc2c1 | / | 11.3
Nc1ncc(C2=C(Cl)C(O)C(Cl)=C(Cl)C2O)s1 (stereo unspecified) | / | 20
Cc1csc(NC(=O)CSc2nnc(-c3cc4ccccc4o3)n2-c2ccccc2)n1 | . | /
COc1ccc(Oc2ccc([N+](=O)[O-])c3nonc23)cc1 | / | 12
CN(C)c1ccc(C(O)C(=O)c2cccs2)cc1 (stereo unspecified) | . | .
O=C1COc2ccc(S(=O)(=O)N(CCO)Cc3ccccc3)cc2N1 | . | /
CCOC(=O)c1c(NC(C)=O)c2c3c(sc2n1CC(=O)NCc1ccco1)CCCC3 | 14 | /
COc1cc(OC)c(NC(=O)CCS(=O)(=O)c2ccc3c(c2)NC(=O)CO3)cc1Cl | . | /
COc1ccc(C2CC(=O)N3CN(c4ccc(N(C)C)cc4)CSC3=C2C#N)cc1 (stereo unspecified) | . | 5.46
CCOC(=O)C1CCCN(C(=O)c2sc3nc(C)nc(N4CCC(C)CC4)c3c2C)C1 (stereo unspecified) | / | .
Cc1cc(C)c2c(-n3cccc3)nn(CC(=O)NC3CCCC3)c2n1 | . | /
O=C1c2cccc3c(N4CCOCC4)ccc(c23)C(=O)N1c1cccc(O)c1 | . | .
COC(=O)c1ccccc1N=CNO | / | .
O=C(O)CCn1c(O)c(C2=c3cc([N+](=O)[O-])ccc3=NC2=O)sc1=S | / | .
COc1ccc(-c2nc(Cn3nc(-c4ccc(OC)cc4)c4c(C)onc4c3=O)c(C)o2)cc1 | . | /
CC(C(=O)NCc1ccc(Cl)cc1)n1ncn2c(cc3occc32)c1=O (stereo unspecified) | . | .
CC(C)CC(=O)Nc1ccc(SCc2cc(=O)n3c(ncn3C(C)C)n2)cc1 | . | .
O=C(O)c1cc(-c2ccco2)nc2ccc(Br)cc12 | 6.36 | /
Cn1c(=O)c2c(-c3ccccc3Br)n(-c3cccc4cccnc34)cc2n(C)c1=O | . | 16
Cc1cccc(C2Nc3cccc4cccc(c34)N2)c1 | . | .
O=C(/C=C/c1cccs1)NC(=S)Nc1ccccc1 | / | 8.26
SMILES | HIV TAR-Tat | CDC25B CDK2 inh
O=C(O)c1ccccc1C(=O)Nc1ccc2c(c1)C(=O)c1ccccc1C2=O | / | 7.8
O=C(CSc1nnc(-c2ccc(Cl)cc2)o1)N1CCCC1 | . | .
Cc1cc(Nc2ccc(N3CCC(C)CC3)cc2)n2nc(-c3ccco3)nc2n1 | . | .
CCc1ccc(-c2cc(C)no2)cc1S(=O)(=O)N1CCCC(CN2CCc3ccccc3C2)C1 (stereo unspecified) | . | /
COc1c(Br)cc(Br)cc1/C=c1\sc2nc3cc(Br)cnc3n2c1=O | / | .
CC(C)CCNC(=O)c1ccc2c(=O)[nH]c3c(C(=O)NC(C)C)sc(=S)n3c2c1 | . | /
CCOC(=O)c1nc2ccccc2n(C)c1=O | . | 23
O=C1c2ccccc2-c2onc3c(N4CCOCC4)cc(Nc4ccccc4)c1c23 | . | .
Cc1noc(NC(=O)Nc2c(-c3ccccc3Cl)noc2C)c1C | / | .
CCOC(=O)C1CCN(c2cc(NCc3ccco3)c3c4c(onc24)-c2ccccc2C3=O)CC1 | . | 15
O=c1[nH]nc2c3cc(F)ccc3n(Cc3ccccc3)cc1-2 | 3.16 | .
COc1cccc(NC(=O)Nc2sc3nc4n(c(=O)c3c2C)CCC(C)CC4)c1 (stereo unspecified) | . | .
CSc1nc(NCc2ccccc2)c2c3c(sc2n1)CCC3 | . | .
CC(Cc1ccco1)NS(=O)(=O)c1csc(C(N)=O)c1 (stereo unspecified) | . | /
CC1CCCC(NC(=O)c2nn(C)c3c2COc2ccccc2-3)C1C (stereo unspecified) | . | .
CCN1C(=O)C(Cc2nc3ccccc3c(=O)[nH]2)c2cc(C)ccc21 (stereo unspecified) | . | .
